beta cell repl: inducers of MIN6 beta-cell proliferation, primary screen, ATP luminescence, uHTS; AID 2380, 2010; proliferation, % at 10 µM; MIN6 cells proliferation, ATPlite luminescence, 48 h; cells starved in 0.2% serum; 100% = growth in 10% serum; hit rate 0.29% among 330,000;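 active means compounds whose signal lies at least 3.5 SD above the mean of all wells on their plate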;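 further: 0% = DMSO-treated cells in low-serum medium and 100% = 10% serum control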
Myeloid diff 2: induction of myeloid progenitor differentiation, primary screen, cell-based, flow cytometry, MLPCN library | ER-HoxA9 myeloid progenitors, lysozyme-GFP differentiation | calls only at 10 µM | hit rate 1% among 360,000 | AID 624256, 2012;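 active means normalized GFP-positive differentiation at or above the plate's own cutoff, the solvent-only control mean plus 3 SD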;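 further: cells exposed to compound for four days before flow analysis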
Cardio protect: cardioprotection against H2O2-induced cell death, primary screen, uHTS, H9c2 cells, ATPLite luminescence; H9c2 cardiomyocytes, H2O2 injury protection, 2 h; protection from H2O2 cell death, % at 20 µM; hit rate 0.63% among 360,000; AID 588492, 2011;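 active means compounds giving at least 50% protection of heart cells from peroxide-induced death in the single-dose screen, raw or plate-pattern-corrected value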;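 further: 0% = DMSO wells with peroxide and 100% = DMSO wells without peroxide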
ABCB6 inh 2: ABCB6 transporter inhibitors, primary screen, K562-ABCB6 cells, flow cytometry, MLPCN library | hit rate 0.19% among 360,000 | K562-ABCB6 porphyrin accumulation, 1 h; hits give low values | ATP-binding cassette sub-family B member 6 (Homo sapiens), Q9NP58 | fluorescence ratio to DMSO, % at 10 µM;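 active means fluorescence ratio to DMSO below 75%, the collection mean minus 3 SD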;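 further: signal is porphyrin accumulated inside mitochondria; 100% equals median channel fluorescence of DMSO control wells; lower ratio means ABCB6 inhibition with less porphyrin fluorescence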
iPSC survival up: enhancers of single-cell hiPSC survival, primary screen, ATPlite luminescence; 100% = ROCK inhibitor wells, 0% = DMSO; survival enhancement, % at 20 µM; hit rate 0.044% among 360,000; in the data active means survival enhancement above about 18%;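 further: cells exposed to compounds for 16 hours before the ATP read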
Starred values were filed as active, the others as inactive; i = inactive; ? = inconclusive; nt = no result shown; + = active, no number. The list is not random: actives were taken first. Their share in the collection is about 2.2%.

SMILES	beta cell repl	Myeloid diff 2	Cardio protect	ABCB6 inh 2	iPSC survival up
CCOC(=O)c1c(-c2cc(OC)c(OC)c(OC)c2)csc1NC(=O)c1ccccc1	nt	i	2.2	89.0	1.2
O=C(N/N=C/c1ccncc1)c1cc(C2CC2)nc2ccccc12	1.1	i	0.0	98.0	-0.6
COc1ccc(N2CCN(S(=O)(=O)c3c(C)[nH]c(C)c3C(=O)N3CCCCC3)CC2)cc1	-0.3	i	-2.0	99.0	0.3
COc1cccc(-c2nnc(SCC(=O)Nc3ccc(OC)c(OC)c3)n2N)c1	-1.8	+	2.1	96.0	-3.0
N#C/C(=C/C=C/c1ccccc1)C(=O)Nc1ccccc1	-5.2	+	4.1	96.0	0.3
CCCOC(=O)Nc1nc2ccccc2o1	-1.7	i	-9.4	100.0	-2.0
O=C(Nc1ccc(F)c(Cl)c1)C1CC(=O)N(Cc2ccccc2)C1 (centres undefined)	-4.7	i	-1.1	97.0	-0.3
COc1ccc(NC(=O)CCS(=O)(=O)c2ccc(Cl)cc2)cc1	7.0	+	-4.5	122.0	0.3
CCN1CCN(c2nn3c(=O)c4ccccc4nc3c3ccccc23)CC1	-3.5	i	38.1	203.0	0.3
COc1cccc(C(=O)Nc2cc(C)c3c(=O)oc4ccccc4c3n2)c1	4.4	i	90.4*	97.0	-2.0
O=C1NC(=NCc2ccccc2)S/C1=C\c1ccccc1	-1.0	i	-1.4	90.0	-0.8
CN1CCCNc2nc3ccccc3nc21	1.0	+	11.9	98.0	0.4
Cc1ccc(C)c(NC(=O)C(Sc2nc3ccccc3c(=O)n2CC(C)C)c2ccccc2)c1 (centres undefined)	-0.3	?	80.0*	99.0	-0.8
COc1ccc(C(=O)Nc2cccc(NC(C)=O)c2)cc1OC	0.5	+	6.6	343.0	-1.1
COc1ccc(C(=O)Nc2ccc3c4c(cccc24)CC3)cc1	0.4	i	-3.1	96.0	0.6
CC(C(=O)NCc1ccccn1)N1C(=O)c2ccccc2C1=O (centres undefined)	-0.5	i	5.3	107.0	-1.1
CCn1c(SCC(=O)c2cccs2)nnc1-c1ccco1	1.6	i	-5.8	100.0	-1.0
COC(=O)CNC(c1ccccc1)c1cc(Br)ccc1NC(C)=O (centres undefined)	1.7	i	-6.6	97.0	1.0
Cc1[nH]c2ccccc2c1C(=O)COC(=O)c1cccc(S(=O)(=O)N2CCCCC2)c1	0.0	i	-4.2	98.0	0.5
Cc1cc(NC(=O)C2CCCC2)nc2c1c(=O)oc1ccccc12	-3.9	i	33.1	151.0	0.0
COC(=O)Nc1ccc(S(=O)(=O)N2CCC(C(=O)NC3CCCCC3)CC2)cc1	-2.5	+	3.1	148.0	0.1
CCc1cc(C(=O)Nc2nc(-c3ccccn3)cs2)sc1C	-7.1	i	72.3*	106.0	-0.5
Nc1c(C(=O)c2ccccc2)sc2c1c(=O)[nH]c(=O)n2-c1ccccc1	0.0	i	6.3	97.0	-0.7
CCCCOC(=O)Oc1ccc2c(=O)c(Oc3cc(C)cc(C)c3)coc2c1	-0.4	i	-5.7	100.0	-1.0
CCCCNc1c(-c2ccc(SC(C)CC)cc2)nc2cnccn12 (centres undefined)	-6.2	+	-9.8	175.0	1.9
SMILES	beta cell repl	Myeloid diff 2	Cardio protect	ABCB6 inh 2	iPSC survival up
O=c1[nH]c2ccccc2nc1/C=C/c1ccc(O)cc1	-3.5	+	0.7	113.0	-2.3
COc1ccc2c(c1)C(=O)N1[C@H]3c4cc(Cl)ccc4OC[C@@H]3[C@H](c3ccccc3)[C@]1(C)C(=O)N2	-6.1	+	-1.5	99.0	1.9
CN(C)C1=NC[C@H](Cc2ccccc2)N1CC1CCCCC1	-3.0	i	-5.5	92.0	1.5
CCOC(=O)c1nn(-c2cccc(OC)c2)c2nc(Nc3ccccc3)cc(=O)n12	0.1	i	52.0*	102.0	5.7
O=C1Nc2ccccc2N(O)N1c1ccc(Cl)cc1	2.2	i	11.4	107.0	0.5
CN(C)c1ccc(/C=C/c2ccc3ccccc3n2)cc1	nt	i	-20.3	158.0	-0.8
O=C(NCc1nc2ccccc2[nH]1)C1=C[C@H](c2ccc(Br)cc2)C[C@H](OCc2ccc(CO)cc2)O1	-8.5	i	-0.5	100.0	1.2
